Compound activity deposited in PubChem by National Center for Advancing Translational Sciences (NCATS).
Only some compounds are listed: those with a hit (about 10% of all), similar ones and a draw of the others.
Luc counter: counter-screen: inhibitors of Kinase-Glo firefly luciferase; Q27757; Kinase-Glo luciferase, ATP luminescence, 8 min; Potency, µM (titrated, usually from 38.3 µM), without a hit: at the highest dose activity change, negative = inhibition, hits mostly inhibitors; hit rate 0.28% among 200,000; AID 1379; active means well fitted inhibition curve with a large enough effect; inconclusive means small, poorly fitted or top-dose-only effect; further: potency means the concentration at half of the fitted maximal effect; nearly all actives have a fitted effect of over 60% in size
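Luminescence was the read-out, taken after 8-minute incubation at ambient temperature. Luciferase turned over luciferin with 10 uM ATP in imidazole pH 7.2 buffer containing KCl, MgCl2, Tween 20 and BSA.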
LMNA splice mod: LMNA splicing modulation | HeLa LMNA splicing GFP/RFP minigene ratio, 48 h | Potency, µM (series often up to 46.1 µM), without a hit: top-dose ratio change, negative = inhibition, actives largely listed as inhibitors | hit rate 0.01% among 200,000; active means well fitted inhibition curve with a large enough effect in the signal ratio, with a control signal flat, not every such curve was filed as active; inconclusive means small, poorly fitted or top-dose-only effect, or effect the other way, or a change in a side signal; the % refers to the signal ratio; further: potency means the concentration at half of the fitted maximal effect
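Read-out is the ratio of GFP to DsRed2 object intensity, acquired by 488 nm laser-scanning cytometry on HeLa lamin A-EGFP minigene reporter cells. Compound incubation 48 hrs at 37 °C in Opti-MEM with 2% FBS; DMSO 0.5% final.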
HPGD block: HPGD (human) dehydrogenase inhibition; P15428; purified HPGD, NADH fluorescence kinetic, PGE2 substrate; Potency, µM, inactives show top-dose activity change, negative = inhibition, hits mostly inhibitors; hit rate 4.3% among 150,000; further: potency means the concentration at half of the fitted maximal effect
Target sequence (P15428 whole entry, looked up): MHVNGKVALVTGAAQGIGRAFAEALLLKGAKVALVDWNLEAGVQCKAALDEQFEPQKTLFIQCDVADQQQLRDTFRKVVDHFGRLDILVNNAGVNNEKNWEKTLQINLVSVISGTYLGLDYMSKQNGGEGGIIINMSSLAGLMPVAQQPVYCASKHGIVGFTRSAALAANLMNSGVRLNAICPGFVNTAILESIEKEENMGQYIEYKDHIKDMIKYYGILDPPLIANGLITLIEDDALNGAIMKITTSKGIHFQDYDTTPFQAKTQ
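20 nM HPGD preincubated 15 min at room temperature with compound in 50 mM Tris-HCl pH 8, 0.01% Tween 20. Started with 1 mM NAD+ and 30 uM prostaglandin E2; NADH fluorescence (360/450 nm) read 5 times over 30-s intervals, last minus first.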
ALDH1A1 block: ALDH1A1 (human) enzyme inhibition | P00352 | Purified ALDH1A1, NADH fluorescence, propionaldehyde substrate | Potency, µM (top dose mostly 75.3 µM), without a hit: at the highest dose activity, negative = inhibition, most hits filed as inhibitors | hit rate 7.3% among 220,000 | AID 1030;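 further: potency means the concentration at half of the fitted maximal effect; plate controls were no enzyme wells and a reference inhibitor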
PNC assembly inh: blocks assembly of the perinucleolar compartment | AID 2417 | activity change (PNC), negative = inhibition, % at 10 µM | PC3M PTB-GFP, PNC prevalence imaging, 16 h; stronger effect = lower value | hit rate 3.1% among 140,000;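 active means readout at or below -70, meaning at least 70% loss of cells showing the perinucleolar compartment, a nuclear body marking cancer cells; inconclusive means readout between -30 and a set limit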;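 further: plate controls were DMSO wells for no effect and camptothecin positive control wells for full effect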
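Compounds are pinned in duplicate onto adhered PC3M cells stably expressing GFP-tagged PTB and incubated 16 h at 37 C. Cells are then fixed, nuclei stained with Hoechst, and PNC-positive cells counted.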
The depositor's hits bear a star; ? = inconclusive; . = no result shown; [ ] = dose if it differs, or a comment. Unless noted, the call rests on the fitted dose curve; in most records, active means well fitted inhibition curve with a large enough effect (not every such curve was filed as active); inconclusive means small, poorly fitted or top-dose-only effect, or another doubt; inactive means no such curve, though single readings can be large or run the other way. Unless noted, on the % scale 0 is the no-effect control and ±100 the full control effect.

SMILES	Luc counter	LMNA splice mod	HPGD block	ALDH1A1 block	PNC assembly inh
Cc1cccc(C)c1NC(=O)CCSCCc1ccccn1	.	0%[46 µM]	.	.	.
COCc1cc(=O)[nH]c(SCCS(=O)(=O)c2ccc(C)cc2)n1	.	.	.	0.79µM*	.
O=C(O/N=C1\CCS(=O)(=O)c2sccc21)c1ccccc1	-28%	10%	-16%	13µM*	?
Cc1cc(C)cc(NC(=O)NCCn2nnc3cc(S(=O)(=O)N(C)C)ccc32)c1	.	-2%[46 µM]	.	.	.
O=C(NC(NNc1ccc([N+](=O)[O-])cc1)(C(F)(F)F)C(F)(F)F)c1ccc(Cl)cc1	-3%	-2%	16µM*	?	-82*
CC1C(=O)OC2C(O)C34C5CC(C(C)(C)C)C36C(OC(=O)C6O)OC4(C(=O)O5)C12O (stereo not drawn)	-2%	.	-3%	6%	.
N/C(=N\OC(=O)c1ccc2ccccc2c1)c1ccncc1	-4%	9%[46 µM]	.	2%	.
Cc1ccccc1-n1c(-c2csc3ccccc23)n[nH]c1=S	-2%	2%	16µM*	22µM*	?
CCC(=O)N[C@@H]1Cc2ccccc2[C@@H](c2ccccc2)C1	-3%	.	-2%	-8%	.
Cc1cc(C(=O)N/N=C/c2cccnc2)cs1	-5%	-3%	-5%	3%	-114*
CC(C)(C)c1ccc(C(=O)NC(=S)Nc2ccc(N3CCOCC3)cc2)cc1	-3%	?	-5%	10µM*	-123*
CC[C@H](C)[C@H](N)C1=N[C@H](C(=O)N[C@@H](CC(C)C)C(=O)N[C@@H](CCC(=O)O)C(=O)N[C@@H](C(=O)N[C@H]2CCCCNC(=O)[C@@H](CC(N)=O)NC(=O)[C@@H](CC(=O)O)NC(=O)[C@@H](Cc3cnc[nH]3)NC(=O)[C@@H](Cc3ccccc3)NC(=O)[C@@H]([C@@H](C)CC)NC(=O)[C@@H](CCCN)NC2=O)[C@@H](C)CC)CS1	-5%[17.1 µM]	?	4%	3%[20.9 µM]	.
O=C(CN1C(=O)S/C(=C/c2cc(Br)cs2)C1=O)N1CCOCC1	1%	-9%	-7%	22µM*	48
CCN(CC)CCN(C(=O)c1ccc(C(=O)OC)cc1)c1nc2ccc(Cl)cc2s1	.	-5%[46 µM]	.	.	.
O=C1CC(c2ccco2)CC(O)=C1C=Nc1cc(Cl)ccc1O (stereo not drawn)	-6%	?	8.9µM*	?	-8
Cc1noc(C)c1CSc1ncnc2sc(C)c(C)c12	0%	-1%	-30%	-4%	-3
CCCN(CC1CC1)C(=O)CSc1nnc(-c2ccco2)n1N	.	.	.	32µM*	.
Cc1cnc(CNc2ccnc(-c3ccoc3)n2)cn1	.	-2%	.	0%	.
O=C(CCN1CCc2ccccc21)c1ccc2c(c1)OCCO2	-6%	?	-10%	3.2µM*	-26
Cc1ccc2[nH]c(=O)c(CN(CC3CCCO3)C(=S)Nc3ccccc3)cc2c1 (stereo not drawn)	-1%	-15%	-20%	14µM*	26
Cn1c(SCc2ccc(C(F)(F)F)cc2)nc2c([nH]c3ccccc32)c1=O	.	10%[46 µM]	.	.	.
O=c1[nH]c(=O)n(Cc2ccccc2)c2nc(-c3ccco3)cc(C(F)(F)F)c12	-4%	?	?	?	32
S=c1[nH]nc(-c2cccnc2)n1/N=C/c1ccco1	5%	.	.	?	.
CCN(CC)S(=O)(=O)c1cccc(C(=O)c2c(C)cc3ccccn23)c1	-1%	?	-18%	-16%	-94*
CCc1cnc2c(c1SCC(=O)c1ccc(Cl)cc1)c(=O)n(C)c(=O)n2C	.	2%[46 µM]	.	.	.
SMILES	Luc counter	LMNA splice mod	HPGD block	ALDH1A1 block	PNC assembly inh
O=C(COC(=O)C1CC(=O)N(Cc2ccco2)C1)c1ccc(OC(=O)c2ccccc2)cc1 (stereo not drawn)	-1%	-4%	28µM*	14µM*	-3
CC(C)N1C(=O)S/C(=C/c2cccnc2)C1=O	-3%	12%	1%	13µM*	-17
Clc1ccc(Cn2cc(/C=N/n3cnnc3)c3ccccc32)cc1	2%	-12%	-9%	?	-10
CCOC(=O)CNC(=O)C1c2ccccc2C(=O)N(c2ccc(OC)cc2)C1c1ccc(OC)cc1 (stereo not drawn)	0%	10%	-15%	28µM*	-28
CC1(C)CC(=O)C2=C(C1)NC(SCC(=O)Nc1ccccc1)=C(C#N)C2c1ccco1 (stereo not drawn)	-5%	?	-8%	13µM*	-23
O=C(CCNS(=O)(=O)c1ccc2c(c1)CCN2C(=O)C1CC1)Nc1ccc(F)cc1F	.	1%[46 µM]	.	.	.
COCCn1c(=O)c(C)nc2cnc(N3CCN(C)CC3)nc21	.	7%	.	?	.
COc1ccc2c(CCNC(=O)c3ccco3)c[nH]c2c1	-1%	-5%	?	-3%	-114*
COC(=O)N/N=C/c1sc(N2CCCCC2)nc1-c1cccs1	-2%	.	.	25µM*	.
Cc1ccc(NS(=O)(=O)c2cccc(C(=O)O)c2)cc1S(=O)(=O)N1CCOCC1	4%	-9%	-7%	?	12
O=C(C1=C[C@H](C2CC2)C[C@H](OCCCCO)O1)N1CCN(Cc2ccc3c(c2)OCO3)CC1	.	.	.	-4%	.
Cc1ccc(C)c(S(=O)(=O)N/N=C/c2ccc(F)cc2)c1	0%	?	.	?	.
CC(=O)c1sc(N/N=C2\CC3CC2C(C)C3(C)C)nc1C (stereo not drawn)	3%	31%[46 µM]	.	16µM*	.
CCCN1C(=O)/C(=c2\sc3nc(=O)c(Cc4ccc(C)cc4)nn3c2=O)c2ccccc21	1%	?	.	6.3µM*	.
O=c1[nH]c(C2CCCN(S(=O)(=O)c3ccc(F)cc3)C2)nc2c1nnn2Cc1ccccc1 (stereo not drawn)	-4%	12%	13µM*	14µM*	-18
Cc1ccc2occ(C3N[C@H](C(=O)O)CS3)c(=O)c2c1 (stereo partly drawn)	-1%	2%	-9%	1.4µM*	-22
COC(=O)NC(c1ccccc1)c1c[nH]c2ccccc12 (stereo not drawn)	1%	.	-5%	6%	.
O=C(NCCO)/C(=C/c1cccc([N+](=O)[O-])c1)NC(=O)c1ccco1	1%	.	.	3%	.
O=C(COC(=O)Cc1ccccc1F)Nc1ccc(Cl)cn1	0%	?	.	13µM*	.
CSc1nc2sc3c(c2c(=O)n1C)CCCC3	-5%	-6%	-12%	?	-87*
O=C(Nc1cccn(Cc2cccc(F)c2)c1=O)NC1CCCCC1	3%	.	.	?	.
CCOC(=O)Nc1sc(=S)n(C)c1C	-4%	-2%	25µM*	19µM*	-12
COc1ccc(C(=O)Nc2nc(-c3ccc(Br)cc3)ns2)cc1	.	-4%[46 µM]	.	.	.
O=C(NCCO)c1ccc(Cl)cc1	-3%[7.66 µM]	.	-3%	-3%[13.5 µM]	.
Cc1c(-n2c(SCC(=O)N(C)C3CCS(=O)(=O)C3)nc3ccccc3c2=O)c(=O)n(-c2ccccc2)n1C (stereo not drawn)	1%	?	.	25µM*	.
SMILES	Luc counter	LMNA splice mod	HPGD block	ALDH1A1 block	PNC assembly inh
COc1ccccc1-c1cncnc1NCc1cccnc1	1%	9%	-9%	-1%	.
CCOC(=O)c1cnc(SCC(=O)c2ccc(C)cc2)nc1N	1%	-8%	-3%	1%	-2
COc1ccc(CCNc2oc(COc3ccc(Br)cc3)nc2C#N)cc1OC	-5%	19%	-12%	4%	-6
CCn1c(-c2ccc(F)cc2)n[nH]c1=S	1%	0%	-11%	-9%	14
CCc1ccccc1N1C(=O)N(CC(=O)c2ccc(Cl)cc2)c2ccccc2S1(=O)=O	.	5%[46 µM]	.	.	.
Cc1cccc(NC(=O)c2sc3nc4c(c(-c5cccs5)c3c2N)CN(C)CC4)c1	5%	14%	-17%	14µM*	-20
